Rows were chosen to be rich in hits. Some 2.2% of all compounds tested hit in one or more screens of this group.
HepG2 viability: kills HepG2 cells in TGF-b inhibitor counter-screen; HepG2 CAGA-GFP viability, ATP luminescence, 18 h; Potency, µM (series often up to 46.1 µM), for the others: at the top dose activity change, negative = cytotoxicity, most hits filed as cytotoxic; 410,000 compounds, 0.76% hits; AID 588856; also: potency is read from the fitted curve at half-maximal effect
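HepG2 CAGA-GFP cells (1000/well, DMEM with 1% FBS) received compound, then TGF-beta at 500 pg/mL final, and were incubated 18 hours at 37 degrees C. Viability was read by CellTiter-Glo luminescence. Media-only wells were set as complete cell-killing and DMSO as no toxicity.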
ATXN viability: cell viability loss in ATXN counter-screen; S2 cells (HEK-293 line with an ATXN2-luciferase reporter) viability, CellTiter-Fluor protease fluorescence, 24 h; Potency, µM (titrated, usually from 56.7 µM), most hits filed as cytotoxic; 400,000 compounds, 0.49% hits; also: potency is read from the fitted curve at half-maximal effect; nearly all actives have a fitted effect of over 40% in size
TGFb SMAD3 inh: TGF-b pathway inhibition; Potency, µM (series often up to 46.1 µM), for the others: at the top dose activity, negative = inhibition, most hits filed as inhibitors; HepG2 CAGA-GFP TGF-b/SMAD3 reporter, GFP fluorescence, 18 h; TGF-beta stimulated, 500 pg/mL final; 410,000 compounds, 1.2% hits; also: potency is read from the fitted curve at half-maximal effect; % is scaled to controls: 0 for no effect and ±100 for the full control effect; nearly all actives have a fitted effect of over 65% in size
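Cell-based qHTS in HEPG2 carrying a CAGA-GFP Smad reporter; compounds added before 500 pg/mL final TGF-beta, 18 h incubation at 37 degrees C, GFP fluorescence quantified per cell by imaging cytometry.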
ATXN2 expr inh: reduces ATXN2 reporter expression in HEK-293 cells; 360,000 compounds, 0.72% hits; Potency, µM (series often up to 57 µM), for the others: top-dose activity change, negative = inhibition, usual class: inhibitors; AID 1745845; HEK-293 ATXN2-luciferase reporter, luminescence, 24 h; also: potency is read from the fitted curve at half-maximal effect; % is scaled to controls: 0 for no effect and ±100 for the full control effect; nearly all actives have a fitted effect of over 55% in size
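ATXN2-luciferase reporter cells (luciferase flanked by upstream and downstream ATXN2 gene portions) were treated 24 h at 37 °C with compounds at up to 57 uM. SteadyGlo luminescence gave expression; GF-AFC fluorescence gave viability.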
LDHA inh: inhibitors of human lactate dehydrogenase A | AID 1347041 | activity change, % (values are at about 110 or 230 µM) | purified LDHA, NADH/diaphorase-resazurin fluorescence; hits give low values | 480,000 compounds, 0.15% hits; in the data active = activity change below about -30%; inconclusive = mostly about -25% to -30%;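 also: plate controls were DMSO wells for no effect and wells without enzyme for full effect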
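LDH5 2 nM; NADH 0.06 mM, pyruvate 0.2 mM; 200 mM Tris pH 7.4, EDTA, Tween-20; 5 min RT. Detection: diaphorase 0.133 mg/mL + resazurin 37 µM, fluorescence ex540/em590 at 0 and 20 min; normalized to enzyme-free and DMSO wells.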
mIDH1 inhibitor: blocks human mutant IDH1 R132H enzyme. O75874. IDH1-R132H enzyme, NADPH consumption, diaphorase/resazurin fluorescence. Potency, µM (top dose mostly 76.6 µM), without a hit: at the top dose activity change, negative = inhibition, actives largely listed as inhibitors. 390,000 compounds, 0.093% hits. AID 602179; also: potency is read from the fitted curve at half-maximal effect; % is scaled to controls: 0 for no effect and ±100 for the full control effect; nearly all actives have a fitted effect of over 65% in size
Target sequence (O75874 whole entry R132H, stated change not applied): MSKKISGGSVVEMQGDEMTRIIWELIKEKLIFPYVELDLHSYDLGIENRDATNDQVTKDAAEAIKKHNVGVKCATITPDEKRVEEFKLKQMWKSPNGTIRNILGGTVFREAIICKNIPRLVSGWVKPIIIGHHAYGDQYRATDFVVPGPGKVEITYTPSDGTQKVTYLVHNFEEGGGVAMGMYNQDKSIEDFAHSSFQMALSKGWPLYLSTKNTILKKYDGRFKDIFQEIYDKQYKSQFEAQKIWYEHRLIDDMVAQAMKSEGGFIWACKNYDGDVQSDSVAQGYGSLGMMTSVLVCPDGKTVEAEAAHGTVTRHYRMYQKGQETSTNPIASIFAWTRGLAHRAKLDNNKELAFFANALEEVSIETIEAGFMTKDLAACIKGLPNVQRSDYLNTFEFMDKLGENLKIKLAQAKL
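IDH1-R132H (0.5 ug/mL) preincubated 30 min with compound, then NADPH (0.016 mM) and alpha-KG (2 mM) added; 80 min at RT, pH 7.5. Remaining NADPH coupled via diaphorase/resazurin to fluorescence (540/590 nm); concentration-response curves normalized to no-enzyme control.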
SK-N-SH 3D tox: reduced viability of SK-N-SH 3D spheroids, orthogonal test; Potency, µM (titrated, usually from 30.7 µM), actives largely listed as inhibitors; 65 compounds, 70% hits; SK-N-SH 3D spheroid viability, PI/Hoechst imaging, 72 h; shares compounds with ATXN2 expr inh
SJ-GBM2 3D tox: lowers viability of SJ-GBM2 3D spheroids; shares compounds with ATXN2 expr inh; AID 1347136; SJ-GBM2 3D spheroid viability, PI/Hoechst imaging, 72 h; 65 compounds, 80% hits; Potency, µM (titrated, usually from 30.7 µM), actives largely listed as inhibitors
Daoy spheroid: kills Daoy spheroids in orthogonal 3D test. Potency, µM (series often up to 30.7 µM), actives largely listed as inhibitors. shares compounds with ATXN2 expr inh. Daoy 3D spheroid viability, PI/Hoechst imaging, 72 h. AID 1347137. 65 compounds, 50% hits
TC32 3D caspase: caspase activation in TC32 3D spheroids, orthogonal test. TC32 3D spheroids, caspase-3/7 fluorescence imaging, 24 h. Potency, µM (titrated, usually from 30.7 µM), usual class: inhibitors. shares compounds with ATXN2 expr inh. 65 compounds, 30% hits
TC32 3D tox: kills TC32 spheroids in orthogonal 3D test; 65 compounds, 60% hits; AID 1347139; Potency, µM (doses to about 30.7 µM), hits mostly inhibitors; shares compounds with ATXN2 expr inh; TC32 3D spheroid viability, PI/Hoechst imaging, 72 h
MG63 spheroid: reduced viability of MG-63 (6-TG R) 3D spheroids, orthogonal test | shares compounds with ATXN2 expr inh | MG-63 (6-TG R) 3D spheroid viability, PI/Hoechst imaging, 72 h | Potency, µM (series often up to 30.7 µM), actives largely listed as inhibitors | 65 compounds, 50% hits
RD 3D tox: kills RD rhabdomyosarcoma spheroids in orthogonal 3D test; 65 compounds, 50% hits; Potency, µM (doses to about 30.7 µM), hits mostly inhibitors; shares compounds with ATXN2 expr inh; RD rhabdomyosarcoma 3D spheroid viability, PI/Hoechst imaging, 72 h
An asterisk follows results filed as active; i = inactive; ? = inconclusive; . = not tested or not shown. Unless noted, calls follow the shape of the dose curve; as a rule, active = well fitted curve in the direction sought with a large enough effect; inconclusive = small, poorly fitted or top-dose-only effect, or another doubt; inactive = no such curve, though single readings can be large; an effect the other way counts as inactive or inconclusive.

SMILES	HepG2 viability	ATXN viability	TGFb SMAD3 inh	ATXN2 expr inh	LDHA inh	mIDH1 inhibitor	others
C[C@@H]1O[C@@H](O[C@@H]2C=C3CCC4C(CC[C@]5(C)[C@@H](c6ccc(=O)oc6)CC[C@]45O)[C@@]3(C)CC2)[C@H](O)[C@H](O)[C@H]1O (stereo partly drawn)	-67.7%	?	-97.8%	-82.1%	-0.5	-1.5%
Cc1noc(C)c1CC(=O)N1CCCC(N2CCN(c3ccccc3F)CC2)C1 (stereo not drawn)	-8.4%	i	0.1%	-4.2%	-0.1	1.6%
COc1cc([C@@H]2c3cc4c(cc3[C@H](O)[C@H]3COC(=O)[C@H]23)OCO4)cc(OC)c1OC	-4.1%	?	-37.4%	-4.4%	-2.9	-7.7%	SK-N-SH 3D tox=0.0228µM*;SJ-GBM2 3D tox=0.0362µM*;Daoy spheroid=?;TC32 3D caspase=0.0574µM*;TC32 3D tox=0.0574µM*;MG63 spheroid=?;RD 3D tox=0.0456µM*
CCNC1CCCCC1	.	.	.	.	-8.2	.
COc1ccc(CN2Cc3cc(-c4ccccc4)ccc3-n3nncc3C2)cc1	-30.0%	i	?	-3.3%	-1.1	.
COc1cccc2c1C(=O)c1c(O)c3c(c(O)c1C2=O)C[C@@](O)(C(=O)CO)C[C@@H]3O[C@H]1C[C@H](N)[C@H](OC2CCCCO2)[C@H](C)O1 (stereo partly drawn)	-14.5%	.	?	1.53µM*	11.9	.	SK-N-SH 3D tox=0.287µM*;SJ-GBM2 3D tox=0.722µM*;Daoy spheroid=1.44µM*;TC32 3D caspase=1.44µM*;TC32 3D tox=1.02µM*;MG63 spheroid=?;RD 3D tox=?
CC(C)c1ccc(-n2c(O)c(C=NCCN3CCNCC3)c(=O)[nH]c2=S)cc1	7.0%	i	-1.6%	.	-5.7	0.0%
c1cnc2c(c1)ncn2C1CCNCC1	0.6%	i	6.5%	1.1%	-3.2	-6.5%
O=C(CCN1CCN(CCO)CC1)N1c2ccccc2Sc2ccc(C(F)(F)F)cc21	-22.3%	i	-7.9%	-21.7%	-1.7	5.6%
Cc1ccc2[nH]c(C)c(C(O)CN3CCC(C)CC3)c2c1 (stereo not drawn)	.	.	.	.	5.5	.
O=[N+]([O-])c1c(Cl)c(Cl)c(Cl)c(Cl)c1Cl	-0.8%	i	-0.9%	2.1%	-7.9	0.6%
CN1CCN(Cc2ccc(N)cc2)CC1	-5.2%	i	5.5%	-16.0%	2.1	-2.8%
O=C1C2CCCN2C(c2cccs2)N1c1ccccn1 (stereo not drawn)	0.5%	?	-2.3%	-10.0%	-13.1	1.6%
CCCC12CN3CCN(CC(C3)/C1=N\NC(=O)c1ccncc1)C2	5.6%	i	-19.4%	-13.4%	1.9	3.2%
O=C(CN1CC=C(c2ccccc2)CC1)Nc1c(Cl)cccc1Cl	-1.3%	?	-14.2%	-11.2%	-4.5	2.4%
